According to PubChem BioAssay (NCI):
This is part of a sample that, as a whole, favours compounds with a hit. Of some 79,000 tested, about 15% had one in any assay. The source made the active and inactive calls. No stated cut-off is given here; in the data, active means growth inhibition above about 70%; inactive means the rest.

Assay: NCI Yeast Anticancer Drug Screen. Data for the mec2-1 strain (AID 157)
Conditions: S. cerevisiae mec2-1 strain, at 50.0 µM, hits give high values
Procedure, shortened: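 mec2-1 yeast strain, carrying an alteration in DNA damage repair or cell cycle control, was exposed to compounds; growth inhibition was measured relative to vehicle-treated controls.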
With `COc1ccc(NC(=O)CCC(=O)C(C)C(=O)c2ccccc2)cc1` (centres undefined) the growth inhibition was 16.2% (inactive).
With `CCCCCCCCCCCCCC(=O)CC(=O)c1c(O)cccc1O` the growth inhibition was -5.8% (inactive).
In the case of `Cc1ccc(NC(=S)SCc2ccco2)cc1Cl`, the growth inhibition was 99.8% (active).
In the case of `Cc1nc(N)nn1C`, the growth inhibition was 6.1% (inactive).
For `Cc1cccc(O)c(=O)c1`, the growth inhibition was 99.5% (active).
With `O=C1C=CC(=O)N1c1ccc(-c2nc3ccccc3o2)cc1` the growth inhibition was 88.9% (active).
For `NC1=NC(c2ccccc2)CC(c2cc(Cl)cc(Br)c2O)=N1` (centres undefined), the growth inhibition was 13.4% (inactive).
In the case of `CCCCCCCCCCCc1ccn[nH]1`, the growth inhibition was 99.3% (active).
For `CC(=O)Oc1c(-c2ccccc2)cc([N+](=O)[O-])cc1[N+](=O)[O-]`, the growth inhibition was 93.5% (active).
In the case of `COc1cccc2c1C1c3ccccc3Sc3cccc(c31)O2` (centres undefined), the growth inhibition was 18.3% (inactive).
In the case of `O=C1CC(O)C=C1Nc1ccc(Cl)cc1` (centres undefined), the growth inhibition was 98.2% (active).
With `C=CCNC(=S)N/N=C(/c1ccccn1)C(C)C` the growth inhibition was 98.5% (active).
For `CCCCCCCCCCCCCCCC[N+](C)(C)c1ccccc1`, the growth inhibition was 90.7% (active).
For `O=C(NC(OCc1ccccc1)(C(F)(F)F)C(F)(F)F)OCc1ccccc1`, the growth inhibition was 91% (active).
In the case of `Cc1cc2oc3c(ccc(=O)n3C)c(=O)c2c(C)c1Cl`, the growth inhibition was 29.4% (inactive).
With `COc1cc2c(cc1OC)C(=O)C(C)(c1ccccc1)NC2` (centres undefined) the growth inhibition was 98.8% (active).
For `CCC(C)NCCNc1cc(OC)cc2cccnc12` (centres undefined), the growth inhibition was 27% (inactive).
For `CN(C)CCCN=c1c2ccccc2n(O)c2ccccc12`, the growth inhibition was -6.95% (inactive).
For `N#CCc1ccccc1-c1cccc2ccccc12`, the growth inhibition was 29.4% (inactive).
